Assay outcomes deposited in PubChem by National Center for Advancing Translational Sciences (NCATS).
Pf growth 48h – P. falciparum growth inhibition at 48 hours (one generation). Potency, µM (titrated, usually from 28.7 µM), for inactives: top-dose activity change, negative = inhibition, hits mostly inhibitors. 5.9% of 310,000 active. P. falciparum luciferase growth in erythrocytes, 48 h; further: on the % scale 0 is the no-effect control and ±100 the full control effect
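Luminescence readout; reporter = integrated firefly luciferase in P. falciparum. RBC culture at 2% hematocrit, 0.1% parasitemia final, 37 C/5% CO2; decreased signal taken as growth inhibition.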
Pf growth 96h – inhibits malaria parasite growth, 96 h; P. falciparum luciferase reporter growth, 96 h; Potency, µM (highest dose often 28.7 µM), inactives show top-dose activity change, negative = inhibition, usual class: inhibitors; AID 504834; 6.9% of 320,000 active; further: on the % scale 0 is the no-effect control and ±100 the full control effect
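Two-generation exposure (96 h) targets delayed-death phenotype. Reporter parasites carrying integrated firefly luciferase, in red cells at 2% hematocrit and 0.05% parasitemia final, kept at 37 C, 5% CO2; luminescence loss indicates inhibition.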
SARS PLP yeast – inhibitors of SARS-CoV papain-like protease in yeast; S. cerevisiae expressing SARS-CoV PLpro, growth rescue; Potency, µM (series often up to 32.9 µM), without a hit: top-dose activity, positive = growth rescue, usual class: activators; 0.19% of 330,000 active; AID 485353; calls by dose curve; further: 0% is about no effect; nearly all actives have a fitted effect of over 55% in size
Sm TGR block – blocks Schistosoma mansoni thioredoxin glutathione reductase. Q962Y6. purified TGR, DTNB reduction, TNB absorbance 405 nm. Potency, µM (doses to about 114 µM), inactives show top-dose activity change, negative = inhibition, usual class: inhibitors. 3% of 360,000 active; further: on the % scale 0 is the no-effect control and ±100 the full control effect; nearly all actives have a fitted effect of over 60% in size
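TGR 20 nM + NADPH 100 uM (dispensed conc.), cpd preinc 15 min RT; start with NADPH (500 uM addition) then DTNB (15 mM addition). Kinetic TNB absorbance, 405 nm filter. Four-parameter Hill fit across titration.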
An asterisk follows results filed as active; ? = inconclusive; / = no result given; [ ] = dose if it differs, or a comment. An excerpt weighted towards active compounds, which were near 12% of everything screened. Unless noted, the call rests on the fitted dose curve; in most records, active means well fitted curve in the direction sought with a large enough effect; inconclusive means small, poorly fitted or top-dose-only effect, or another doubt; inactive means no such curve, though single readings can be large; an effect the other way counts as inactive or inconclusive. Potency means the concentration at half of the fitted maximal effect.

SMILES | Pf growth 48h | Pf growth 96h | SARS PLP yeast | Sm TGR block
COCCNS(=O)(=O)c1ccc2c(c1)oc(=O)c1cc(S(=O)(=O)NCCOC)ccc12 | ? | 1.85µM* | 1.3% | 4.7%
CN(Cc1ccc(OCC(O)CN2CCCCC2)cc1)Cc1ccnc2ccccc12 (centres undefined) | 11.7µM* | 3.4% | -0.1% | 7.3%
CC(=O)c1ccc(NC(=O)c2ccc(C)c(S(=O)(=O)N3CCOCC3)c2)cc1 | ? | 30.0% | 8.3% | -2.9%
O=[N+]([O-])c1cccc(-c2c(-c3ccccc3)ncc3ccc(F)cc23)c1 | -8.4% | 4.65µM* | -3.9% | ?
CCn1c2ccc(F)cc2c2nnc(NN)nc21 | ? | 3.7µM* | 10.3% | 2.2%
CC(=O)Nc1ccc(S(=O)(=O)NCCC(=O)OCC(=O)N2CCN(C(=O)c3ccco3)CC2)cc1 | -14.1% | -8.3% | -0.6% | 0.0%
Cc1cc2oc3c(c(=O)c2cc1C)C(c1ccc(F)cc1)N(CCCN1CCOCC1)C3=O (centres undefined) | 11.7µM* | 10.4µM* | ? | -35.4%
CCCn1c(CC)nc([N+](=O)[O-])c1Sc1ccc(F)cc1 | ? | ? | 4.9% | 44.7µM*
O=C(NC1CCCC1)c1ccc2c(=O)n(Cc3ccccc3)c(SCc3cccc([N+](=O)[O-])c3)nc2c1 | / | / | / | -2.9%
COc1ccc(C)c2sc(NC(=O)CCS(=O)(=O)c3ccccc3)nc12 | -20.6% | 5.22µM* | 0.1% | 5.01µM*
COc1ccc(S(=O)(=O)N2CCCC2CNC(=O)c2cccc(OC)c2)cc1 (centres undefined) | ? | ? | -2.1% | 0.1%
Cc1cccc(N2C(=O)CC(Sc3ncn[nH]3)C2=O)c1 (centres undefined) | 4.1% | ? | -12.7% | 7.08µM*
COc1ccc(S(=O)(=O)Nc2cc3c(cc2NCc2ccccc2)n(C)c(=O)n3C)cc1OC | / | / | / | -7.2%
CCOC(=O)c1c(CSc2ccccc2)n(C)c2cc(Br)c(OCC(O)CNC(CO)(CO)CO)cc12 (centres undefined) | 11.7µM* | 13.1µM* | 21.0% | -3.8%
NNc1nnc2c3cc(F)ccc3n(Cc3ccccc3)c2n1 | 1.47µM* | 3.29µM* | -1.0% | -5.5%
c1ccc2c(c1)NC1(CCCCCC1)n1c-2nc2ccccc21 | 117.0% | / | -17.9% | -21.4%
N#Cc1ccccc1OCC(=O)N1CCN(S(=O)(=O)c2ccc(Cl)cc2)CC1 | ? | 10.4µM* | -4.1% | 0.3%
CC(C(=O)N1CCCC1)N1CCN(S(=O)(=O)c2ccc(C(C)(C)C)cc2)CC1 (centres undefined) | 0.828µM* | 0.465µM* | -1.0% | -17.8%
Cc1ccc(-c2nnc(SCC(=O)CC(=O)Nc3ccccc3)n2C)cc1 | ? | ? | ? | 2.3%
COc1ccccc1CN(Cc1cc2cc(C)ccc2[nH]c1=O)Cc1nnnn1Cc1ccco1 | 11.7µM* | 3.29µM* | -3.2% | 39.8µM*
O=C(COc1ccc(S(=O)(=O)NC2CCCCC2)cc1Cl)Nc1ccc2c(c1)OCO2 | / | 10.4µM* | -12.9% | -1.9%
Cc1ccc(Cn2c(C)c(CNCC(C)c3ccccc3)c(C(=O)O)c2C)cc1 (centres undefined) | / | / | / | -1.5%
Cc1cccc(S(=O)(=O)c2cn(C)c3cc(N4CCC(C)CC4)c(F)cc3c2=O)c1 | / | / | / | -2.0%
COc1ccccc1NC(=O)C1=C(C)Nc2nc(SCc3cccc(F)c3)nn2C1c1ccc(C(=O)O)cc1 (centres undefined) | -6.1% | 16.2% | 7.8% | -6.7%
COc1ccc(C(=O)C[n+]2cccc3cc(OC)ccc32)cc1 | 9.28µM* | ? | -1.6% | -8.4%
SMILES | Pf growth 48h | Pf growth 96h | SARS PLP yeast | Sm TGR block
O=C(CCCN1C(=O)NC2(CCCC2)C1=O)Nc1ccc(Cl)c(S(=O)(=O)N2CCOCC2)c1 | ? | ? | 0.8% | 2.5%
O=C(CN(c1ccc(Cl)cc1)S(=O)(=O)c1ccc(Cl)c([N+](=O)[O-])c1)NCCc1ccc(F)cc1 | ? | 11.7µM* | 3.8% | ?
CNC(=S)/N=C/NOCc1ccc(Cl)cc1Cl | ? | 14.7µM* | -15.8% | -31.1%
COc1ccc(NC(=O)Cn2c(SCc3ccc(F)cc3)nc3cccnc32)cc1OC | / | / | / | -1.1%
Cn1c(Cn2c(=O)sc3ccccc32)nnc1SCc1cccc(F)c1 | -5.2% | 4.2% | 1.0% | 3.7%
COc1cccc(NC(=S)/C(=C(\[O-])c2cc(C)n(-c3ccccc3F)c2C)[n+]2ccc(N(C)C)cc2)c1 | ? | 4.15µM* | 0.7% | -4.1%
OCc1cc(CO)c(O)c(CCc2ccccc2)n1 | / | 4.65µM* | -4.9% | -6.4%
O=C(NNC(=S)Nc1ccccc1)c1cc(-c2cccnc2)nc2ccccc12 | ? | 1.17µM* | 2.1% | -1.6%
COc1ccc(NC(=O)c2cccc(S(=O)(=O)N3CCN(C)CC3)c2)c(OC)c1 | ? | ? | -1.4% | 4.6%
O=C(C1=C[C@H](c2ccc(C(F)(F)F)cc2)C[C@H](OCc2ccc(CO)cc2)O1)N1CCCCCCC1 | ? | 9.28µM* | -0.7% | -34.9%
COC(=O)CCc1ccc(O)cc1 | 22.8% | 31.6% | -3.2% | -10.3%
Cc1c(Br)c([N+](=O)[O-])nn1CC(=O)N1CCCc2ccccc21 | 26.4% | 2.33µM* | 2.3% | -0.7%
CC(C)[C@H](NC(=O)C1CCCC1)c1nc2ccccc2[nH]1 | 19.8% | 2.5% | 1.2% | 0.1%
COc1cccc(CNC(=O)C2CCCN(S(=O)(=O)c3ccc4c(c3)C(C)(C)C(=O)N4C)C2)c1 (centres undefined) | ? | 6.7% | 0.4% | -1.9%
Cc1ccc(-n2ncc3c(Nc4ccc5c(c4)OCCO5)ncnc32)cc1C | / | / | / | 3.8%
Fc1ccc(NC(=S)Nc2ccc(Cl)cc2Cl)cc1 | 29.0% | 23.3% | 0.7% | 25.1µM*
CCOC(=O)c1ccc2c(c1)nc(SCC(=O)N1CCCCC1)n2CC | 0.0% | 11.7µM* | -11.0% | 0.0%
COc1cccc(O)c1CN1CCC(C(=O)Nc2ccc(-c3cccc(C)c3)cc2)CC1 | 4.15µM* | 4.15µM* | 1.8% | -16.9%
O=C1CC(NS(=O)(=O)c2cc(F)ccc2F)CN1c1cccc(F)c1 (centres undefined) | 8.8% | 33.9% | 1.1% | 0.7%
Cc1ccc(CNC(=O)CCCN2C(=O)c3cccnc3Oc3ccc(Cl)cc32)cc1 | / | / | / | -12.9%
COc1ccc(O)c(CN2CCCC(N3CCN(c4ccccc4OC)CC3)C2)c1 (centres undefined) | ? | 0.0% | -1.0% | -29.8%
O=C(Nc1ccc(N2CCOCC2)nc1N1CCOCC1)c1cccc(C(F)(F)F)c1 | -3.2% | ? | 0.9% | 6.6%
Nc1nnc(Cc2ccccc2)s1 | / | -19.4% | -5.0% | 0.0%
CCN(CC)CCNC(=O)c1cn(CC)c2ccc(S(=O)(=O)N3CCc4ccccc4C3)cc2c1=O | ? | 1.04µM* | -4.0% | -27.7%
Cc1nn(-c2ccccc2)c(C)c1C(=O)OCC(=O)NC12CC3CC(CC(C3)C1)C2 | ? | 10.4µM* | -9.8% | 0.0%
CCN1CCN(Cc2ccc(NC(=O)c3ccc(C)c(NC(=O)c4cccc(-c5cn[nH]c(=O)c5)c4)c3)cc2C(F)(F)F)CC1 | 1.65µM* | 1.47µM* | -5.7% | -19.1%
